Data: the supplement of paper PMC6555819

Each sequence was assayed on VDR:RXRa (NR concentration 270 nM, RXRa partner concentration 90 nM) (assay: PBM binding z-score (relative to random genomic background probes); higher = stronger binding; sequences stand for … in GC…GCGATTGACAGCGTAGAATGAAGG).
Method: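 Protein-binding microarray (Agilent 4x180K custom design, double-stranded 60-nt probes: 5' GC cap, 34-nt variable region, 24-nt constant primer region; full probe sequence given). Purified or IVT nuclear receptor:RXRα heterodimers (3:1 NR:RXRα, mostly 270:90 nM) or homodimers were incubated for 1 h in PBS with 2% milk and no ligand, then detected with Alexa488 antibodies. Fluorescence from o1-orientation probes (~5 replicates averaged) was converted to z-scores against 500 random hg19 background probes. Variable regions are seed direct-repeat (DR0–DR5) sites, all their single-nucleotide variants and half-site ablations.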

Row | Sequence | PBM binding z-score
1 | TCTAGTTGGTCACGGAGGACACACACGACGGGTA | 2.67
2 | TAGCCTAGGTCATGCGGGCCAATATAGTGTCGGC | 3.64
3 | CCGAGAAGGTTACGAGGGGGCATTCAGTGCGAAT | 6.24
4 | AGAATGAGGTCAAGATCAGGGAAACAGAATACAT | 4.93
5 | AGAATGAGGTTAAACGTAGATCAGGGAAGAAAGT | 2.03
6 | CAAACTAGGTCACCGAAAGGTCAAAGTCCGCATG | 6.46
7 | ATCGAAAGGTCAAGGTGAGTATAGAGAAAGGGAA | 5.32
8 | CGTCCAAGGTCAAAGGTCAATGAAGAGATGACGG | 7.06
9 | CGTCCAAGGTCACGGTCAGTGAAAGAGACTCGAA | 5.13
10 | TAGCCTAGGTCATACAGGGGCCAGTATAGAAAGC | 2.6
11 | CGTCCAAGGTCAAGGTCAATGAAAGAGACTCGAA | 5.07
12 | ATCGAAAGGTCGACGAGGTGAGTAAACACCGTTT | 5.22
13 | TAGCCTAGTTCATGCGGGCCAGTATAGTGTCGGC | 1.14
14 | TCGTGTAGGTTACGGGGGCATTCAGGGATGAAGA | 4.42
15 | CCTACTGGGCCATTCAGAGGGCATTGATCATATG | 0.0939
16 | CCTTAAGGGTCACGAGGTTATAGCACGACGAGCG | 6.02
17 | CCTGCTAGGTCATGGTCAGCGAATCTACAGTATG | 1.5
18 | TCGCCTAGGTCATGGGCCAGTATACCACGCGAAC | 2.09
19 | AATACAGGGTCATCGTACGCCAGAGTACGCACAG | 5.2
20 | TCTCGGAGGACACAAAGGTCAGAGCTTTCCAGAG | 3.68

Row | Sequence | PBM binding z-score
21 | CGTCCAAGGTCACAGAGGTCAGTGAATGCCGAGT | 7.74
22 | GATACAGGGTCAGCTACAGGCCAGAGTATGGAAA | 2.55
23 | TCTAGTTGGTCACGGAGGTCCCACACGACGGGTA | 1.19
24 | TCTCGGAGGAAACGAAAGGTCAGAGCTCGACATC | 2.44
25 | CCTTACGGGTCACGAGGTTGTAGCACGACGAGCG | 5.26
26 | GCTGCTAGTTCAACTGATGGTCAGCTAAAGCTCG | 0.168
27 | AATACAGGGTGACTAGGCCAGAGTAGGTACGAAT | 0.257
28 | TTACCAAGGTCAAAGGTCGTTGATGCACGCCTTG | 6.42
29 | ATATGTAGTTTATCGGGTCATTCAGTTTGCGCAT | 5.19
30 | CCGAGTTGGTCAAGGTCACACACGCTATAGGTAC | 4.7
31 | CTCGAAAGGTCATGCTCAGGTGAGTATACCAAAC | 5.69
32 | ATATGTAGGTTAGGGTCAGTCAGAAAGTAGGGAA | 2.49
33 | AATAAAGGGTCATCGTAGGCCAGAGTACGCACAG | 5.33
34 | ATCGAAAGGTCGACGCGGTGAGTATACACCGTTT | 3.04
35 | GGAACGAGGTCAAGTTGATAGCAGAGTTTGATGG | 5.84
36 | ATCGAAAGGTCATGAGGTGAGTATACAGAAAGGC | 5.78
37 | AGTCAAAGTTCATCTAGGTAACATAAGATATGCT | 5.33
38 | CCTTACGGGTCACTCCAGGTCATAGCATCGGAGT | 5.95
39 | TTGCCAAGGTGAAAGGTCGTTGATGCACGCCTTG | 3.23
40 | AATACAGGGTCACGAGGCCAGAGTAGGTACGAAT | 5.41
